Only a selection was taken, and hits are over-represented in it overall.
Cycloheximide cs: counter-screen hit for Shiga toxin inhibitors, cycloheximide. hit rate 12% among 300,000. cell reporter, cycloheximide protein synthesis inhibition counterscreen. max response, %. AID 2314; in the data active means max response mostly above about 13%, no sharp cut-off; inactive means mostly below about 14%; further: read at 38.3 µM for the half of the compounds with a filed dose; 0% is about no effect
FBPA Giardia inh: Giardia lamblia aldolase inhibition | A8B2U2 | purified Giardia FBPA | Potency, µM (titrated, usually from 59.6 µM), inactives show top-dose activity, negative = inhibition, most hits filed as inhibitors | hit rate 0.71% among 290,000; further: potency means the concentration at half of the fitted maximal effect; on the % scale 0 is the no-effect control and ±100 the full control effect; nearly all actives have a fitted effect of over 55% in size
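40 nM FBPA preincubated 10 min at RT with compound (up to 57.5 uM final), then substrate plus GAPDH/TPI/NAD/arsenate coupling and diaphorase/resazurin added. Fluorescence read after 20 min at RT, 525/598 nm.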
TbPYK inhibitor: inhibitors of Trypanosoma brucei pyruvate kinase. Q57TT1. TbPYK enzyme, Kinase-Glo Plus ATP luminescence, 45 min. Potency, µM (top dose mostly 76.8 µM), without a hit: at the top dose activity, negative = inhibition, actives largely listed as inhibitors. hit rate 0.12% among 410,000. AID 624173; further: potency means the concentration at half of the fitted maximal effect; on the % scale 0 is the no-effect control and ±100 the full control effect; nearly all actives have a fitted effect of over 50% in size
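Quantitative HTS: titrated library compounds versus trypanosomal pyruvate kinase in TEA buffer (pH 7.2) containing KCl, MgCl2, BSA and Tween-20. Reactions were initiated with ADP, 130 uM final. Kinase-Glo Plus luminescence was read after 45 min at RT.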
RE007 growth inh: less growth of the S. pombe RE007 Vpr strain; Potency, µM (highest dose often 92.2 µM), without a hit: at the highest dose activity change, negative = less growth, hits mostly inhibitors; hit rate 0.21% among 360,000; S. pombe RE007 Vpr strain, BacTiter-Glo ATP luminescence, 24 h; active means well fitted falling curve with a large enough effect; inconclusive means small, poorly fitted or top-dose-only effect; inactive means no such curve, though single readings can be large or run the other way; further: potency means the concentration at half of the fitted maximal effect; on the % scale 0 is the no-effect control and ±100 the full control effect; nearly all actives have a fitted effect of over 50% in size
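Fission yeast RE007 carrying one integrated HIV-1 vpr copy, seeded at OD 0.01 in PMG+AL medium with 23 nL pinned compound. Grown 24 h at 30 degrees; viability read by BacTiter-Glo luminescence after 5 min.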
LmPK inh: blocks Leishmania mexicana pyruvate kinase activity; Potency, µM (top dose mostly 57.5 µM), inactives show top-dose activity change, negative = inhibition, most hits filed as inhibitors; Q27686; hit rate 0.37% among 290,000; purified LmPK, Kinase-Glo ATP luminescence, 1 h; further: potency means the concentration at half of the fitted maximal effect; on the % scale 0 is the no-effect control and ±100 the full control effect
Target sequence (Q27686 whole entry, looked up): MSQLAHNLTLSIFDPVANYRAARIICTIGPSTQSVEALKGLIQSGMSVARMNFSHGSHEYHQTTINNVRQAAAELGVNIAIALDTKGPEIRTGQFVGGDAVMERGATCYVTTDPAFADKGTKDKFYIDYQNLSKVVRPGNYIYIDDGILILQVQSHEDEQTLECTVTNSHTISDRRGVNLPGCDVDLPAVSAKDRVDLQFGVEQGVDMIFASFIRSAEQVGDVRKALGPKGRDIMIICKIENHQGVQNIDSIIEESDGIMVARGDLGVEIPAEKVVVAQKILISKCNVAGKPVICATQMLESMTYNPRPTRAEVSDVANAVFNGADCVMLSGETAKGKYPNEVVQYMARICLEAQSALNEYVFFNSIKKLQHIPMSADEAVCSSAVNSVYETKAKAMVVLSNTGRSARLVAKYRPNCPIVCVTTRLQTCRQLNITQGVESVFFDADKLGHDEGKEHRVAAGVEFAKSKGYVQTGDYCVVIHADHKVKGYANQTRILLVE
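Purified LmPK (0.1 nM) converted ADP (0.1 mM) to ATP with PEP (0.5 mM) in imidazole buffer pH 7.2 with KCl and MgCl2, 1 h at room temperature. ATP was read by Kinase-Glo luminescence; data normalized to uninhibited and no-enzyme controls.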
Shiga toxin inh: blocks Shiga toxin action in Vero cells; Vero cells, Shiga toxin protein synthesis inhibition reporter; hit rate 9.2% among 290,000; inhibition, % at 38.7 µM; in the data active means inhibition mostly above about 28%, no sharp cut-off; inactive means mostly below about 43%; further: 0% is about no effect
An asterisk follows results filed as active; ? = inconclusive; . = no result shown; [ ] = dose if it differs, or a comment. Unless noted, the call rests on the fitted dose curve; in most records, active means well fitted curve in the direction sought with a large enough effect; inconclusive means small, poorly fitted or top-dose-only effect, or another doubt; inactive means no such curve, though single readings can be large; an effect the other way counts as inactive or inconclusive.

SMILES	Cycloheximide cs	FBPA Giardia inh	TbPYK inhibitor	RE007 growth inh	LmPK inh	Shiga toxin inh
COc1ccc(NC(=O)CN(C)C(=O)CCc2c[nH]c3ccccc23)cc1	-3.5	-5.6%	-1.1%	0.5%	-3.2%	6.3
CCOC(=O)c1c(C)[nH]c(/C(C)=N/O)c1C	12.2	1.8%	2.5%	-17.2%	-5.0%	15.8
Cc1cccc(C)c1NC(=O)c1sc(-n2nc(C)c(Cc3ccccc3)c2C)nc1C	.	.	-2.6%	.	.	.
Cc1ccc(/C(N)=N/OC(=O)COc2cccc3ccccc23)cc1	.	.	-6.9%	-4.7%	.	.
CCNC(=S)NNC(=O)c1csc(C)c1	5.5	3.8%	-4.4%	0.6%	-1.2%	4.8
COc1ccccc1N1C(C)=CC(=C(C#N)c2nc3ccccc3s2)C=C1C	21.8*	-12.7%	-10.5%	-0.6%	0.3%	41.7
COc1ccc(-c2cc(C(=O)N/N=C(\C)c3cccnc3)c3ccccc3n2)c(OC)c1	18.5	.	-1.1%	8.2%	-7.4%	42.0*
CC1CCN(CCCNC(=O)c2cc(Sc3ccc(F)cc3)nc3ccccc23)CC1	.	.	-5.0%	.	.	.
CCOc1ccc(-c2nc(-c3ccccc3C)no2)cc1	67.8*	-1.2%	.	.	?	95.9*
CC(=O)CSc1nnc(-c2ccc3c(c2)OCO3)o1	20.3*	3.5%	-7.1%	-26.1%	?	36.4*
CC(=O)Nc1ccc(S(=O)(=O)N2CCN(S(=O)(=O)N3CCC(C)CC3)CC2)cc1	-4.1	-3.7%	-2.0%	-6.3%	0.5%	-5.2
COc1cccc(C2=NN(C(C)=O)C(c3cn(-c4ccccc4)nc3-c3cccs3)C2)c1 (configuration not stated)	.	.	-7.1%	.	.	.
COc1cccc(NC(=O)C2CCN(C(=O)[C@@H]3Cc4ccccc4CN3C(=O)OC(C)(C)C)CC2)c1	14.6	.	-7.4%	17.1%	7.5%	12.4
Cc1ccsc1CN(Cc1ccco1)C(=O)c1ccc(Cl)cc1	.	.	6.9%	.	.	.
O=C(OCC(=O)N1CCCCC1)c1cc2ccccc2cc1O	24.1*	-0.8%	-10.3%	-29.8%	-2.7%	47.9
CN(C)S(=O)(=O)N1CCC(n2c(C(F)(F)F)nc3cccnc32)CC1	.	.	1.2%	.	.	.
COc1ccc(/C=C(/NC(=O)c2ccc(OC)c(OC)c2)C(=O)NCCCn2ccnc2)cc1	-6.9	-2.9%	-4.8%	-6.9%	-1.1%	-1.9
Cc1nc2cc(NC(=O)N3CCC(c4ccccc4)C3)ccc2n1C (configuration not stated)	27.4*	-2.5%	-8.7%	-23.3%	-1.9%	98.7*
c1ccc(-c2ccccc2-c2nc(-c3ccncc3)no2)cc1	-1.0	0.2%	-3.5%	-8.0%	-11.8%	6.8
O=C(/C=C/c1cccc(F)c1)N1CCc2ccccc21	64.7*	4.4%	1.2%	-0.2%	-15.6%	102.2*
Cc1cccc(/C(N)=N/OC(=O)c2ccc(Br)o2)c1	90.9*	-4.6%	-17.1%	?	-22.6%	90.0*
CC(c1ccc(F)cc1)n1c(-c2cccs2)n[nH]c1=S (configuration not stated)	-0.5	-6.6%	7.08µM*	-2.6%	?	18.5
c1ccc(-c2ncc3c(ccc4ccccc43)n2)cc1	58.1*	1.0%	-12.5%	-9.3%	-17.4%	73.8*
Cc1cccc(N2C(=O)CC(Sc3nnc(C)s3)C2=O)c1 (configuration not stated)	-1.4	-0.8%	-12.1%	35.5µM*	3.2%	11.1
Cc1ccccc1NC(=S)N/N=C/c1ccc(O)cc1O	41.4*	19.7%	-15.2%	9.1%	0.4%	100.5*
SMILES	Cycloheximide cs	FBPA Giardia inh	TbPYK inhibitor	RE007 growth inh	LmPK inh	Shiga toxin inh
O=C(/C=C/c1ccc(F)cc1)N1CCCc2ccccc21	38.3	3.0%	-2.7%	-1.1%	3.3%	42.9*
CC1=Nc2cc(C(=O)NC3CCCCC3)ccc2Sc2ccc(Cl)cc21	.	.	0.5%	.	.	.
COc1ccc(N2CCN(C(=O)CSc3ccccc3)CC2)cc1	16.9	-10.1%	2.1%	-6.2%	6.9%	32.2
CN(C)C(=O)Oc1ccc(OC(=O)c2ccccc2)cc1	38.5*	-2.8%	?	-20.0%	12.6µM*	20.4*
CCOc1ccc(C(=S)NC2CCCCC2)cc1OCC	5.5	6.1%	?	-0.9%	-1.1%	-2.0
C(=N\Nc1nc2ccccc2s1)/c1ccc2c(c1)OCO2	71.9*	-0.1%	-6.9%	-1.3%	-8.2%	89.9*
COc1cc(C(=O)Nc2ccc3c(c2)OCCO3)ccc1OC(F)F	33.5*	10.6%	-3.8%	3.5%	?	66.3*
O=C(COC(=O)c1cc2ccccc2cc1O)NC1CCCCC1	.	.	0.1%	-4.9%	.	.
c1ccc2nc3ccccc3cc2c1	39.8*	1.0%	.	.	.	46.6*
CC(OC(=O)/C=C/c1ccc(Br)cc1)C(=O)N1CCOCC1 (configuration not stated)	.	.	-0.5%	-5.8%	.	.
COc1ccc(-c2nc(/C=C3\C(C)=Nc4ccccc43)c(O)o2)cc1	-0.4	-6.6%	1.8%	-1.2%	4.9%	1.9
COc1ccccc1CC(=O)Nc1ccc2nc(C)sc2c1	24.9*	2.9%	-7.8%	1.0%	0.9%	79.5*
O=C(Cn1cc(C(=O)c2ccccc2)c(=O)c2cc3c(cc21)OCCO3)Nc1ccc(F)c(F)c1	.	.	0.7%	.	.	.
O=C(NC(=O)c1ccccc1)Nc1ccc(-c2cnco2)cc1	32.1*	0.7%	2.5%	-19.2%	-13.5%	62.8*
O=[N+]([O-])c1ccccc1Oc1cnc2ccccc2n1	1.9	-16.2%	-2.1%	-0.1%	-0.2%	-2.9
CCOC(=O)c1cc(/C(C)=N/OC(=O)c2ccc(Cl)cc2)on1	3.1	1.5%	0.6%	-11.2%	0.9%	-16.2
CN(c1ccccc1)S(=O)(=O)c1cccc(NC(=O)c2ccc(=O)[nH]n2)c1	.	.	2.6%	-1.9%	.	.
CN(c1ccc(-c2csc(NC(=O)CCCc3nc4ccccc4c(=O)[nH]3)n2)cc1)S(C)(=O)=O	.	.	5.3%	5.7%	.	.
CN(C)Cc1ccccc1-c1cc(Nc2ccccc2)ncn1	.	-5.9%	.	.	.	.
COc1cccc(CNC(=O)c2ccc(CNS(=O)(=O)c3ccc(C)cc3)cc2)c1	.	.	-4.0%	.	.	.
CCc1nnc(NC(=O)/C=C/c2cccs2)s1	17.5*	6.8%	-8.0%	-5.2%	2.5%	39.9
Cn1cc(/C=C2\SC(=O)N(c3ccccc3)C2=O)c2ccccc21	19.1*	1.1%	-4.6%	-5.8%	2.7%	-3.2
CCOC(=O)c1ccc(N2C(=O)CC(N3CCC(Nc4ccc(F)cc4)CC3)C2=O)cc1 (configuration not stated)	-1.8	-1.1%	-7.1%	7.94µM*	2.7%	-14.6
CN(C)c1ccc(N=Cc2nc(-c3ccccc3)oc2O)cc1	10.9	0.7%	-14.5%	?	-3.2%	17.2

Source: PubChem (National Center for Advancing Translational Sciences (NCATS))
